Compounds with a hit are over-represented: about 3.7% of the library has one in this group of screens.
TbPYK inhibitor: inhibitors of Trypanosoma brucei pyruvate kinase. AID 624173. 410,000 compounds, 0.12% hits. TbPYK enzyme, Kinase-Glo Plus ATP luminescence, 45 min. Q57TT1. Potency, µM (highest dose often 76.8 µM), most hits filed as inhibitors; further: nearly all actives have a fitted effect of over 50% in size
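Screened from lowest to highest concentration, compounds were pinned into TbPYK/substrate mixtures, and ADP (130 uM final) was added. Plates sat at room temperature for 45 min prior to Kinase-Glo Plus detection by luminescence.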
FMDV antiviral: antivirals against foot and mouth disease virus | FMDV antiviral cell-based qHTS | Potency, µM (titrated, usually from 57.9 µM), actives largely listed as inhibitors | 410,000 compounds, 1.2% hits; calls by dose curve; tested in HEK293T cells; further: read-out not given here; nearly all actives have a fitted effect of over 45% in size
RE007 growth inh: less growth of the S. pombe RE007 Vpr strain. S. pombe RE007 Vpr strain, BacTiter-Glo ATP luminescence, 24 h. Potency, µM (titrated, usually from 92.2 µM), most hits filed as inhibitors. 360,000 compounds, 0.21% hits; active means well fitted falling curve with a large enough effect; inconclusive means small, poorly fitted or top-dose-only effect; inactive means no such curve, though single readings can be large or run the other way; further: nearly all actives have a fitted effect of over 50% in size
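Fission yeast RE007 carrying one integrated HIV-1 vpr copy, seeded at OD 0.01 in PMG+AL medium with 23 nL pinned compound. Grown 24 h at 30 degrees; viability read by BacTiter-Glo luminescence after 5 min.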
Sm TGR block: inhibitors of Schistosoma mansoni thioredoxin glutathione reductase | Q962Y6 | purified TGR, DTNB reduction, TNB absorbance 405 nm | Potency, µM (highest dose often 114 µM), most hits filed as inhibitors | 360,000 compounds, 3% hits; further: nearly all actives have a fitted effect of over 60% in size
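First, TGR (20 nM dispensed) and NADPH were mixed with compound. Second, a 15 min room-temperature incubation followed. Third, further NADPH and then DTNB were added to start the reaction. Finally, TNB absorbance was monitored kinetically.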
Large screens that a line does not name were inactive. Unless noted, the call rests on the fitted dose curve; in most records, active means well fitted curve in the direction sought with a large enough effect; inconclusive means small, poorly fitted or top-dose-only effect, or another doubt; inactive means no such curve, though single readings can be large; an effect the other way counts as inactive or inconclusive.

Cc1ccc(Nc2nnc(SCC(=O)Nc3cccc(S(=O)(=O)NC4=NCCCCC4)c3)s2)c(C)c1	FMDV antiviral 32µM
CCSc1ccccc1C(=O)n1nnc2ccccc21	FMDV antiviral inconclusive, Sm TGR block 20µM
O=[N+]([O-])c1cccnc1N1CCCNCC1	Sm TGR block 50.1µM
CC(=O)c1ccc(NC(=O)CSc2nc(=O)n(Cc3ccccn3)c3c2CCC3)cc1	none (no result: RE007 growth inh)
Cc1nc2ccccc2c(=O)n1/N=C/c1ccc([N+](=O)[O-])o1	Sm TGR block 14µM (no result: TbPYK inhibitor, FMDV antiviral, RE007 growth inh)
Cc1cccc(C)c1Nc1n[nH]c(=S)s1	TbPYK inhibitor 12.6µM (no result: Sm TGR block)
COC(C#CCCN(C)C)(c1ccccc1)c1ccccc1	FMDV antiviral inconclusive, RE007 growth inh inconclusive, Sm TGR block 28µM
COc1ccc(C2(O)CCN(CC(=O)Nc3nc(-c4ccccc4)cs3)CC2)cc1	FMDV antiviral 28µM
Cc1ccc(-c2ccc(/C=C3/NC(=O)NC3=O)o2)cc1[N+](=O)[O-]	none
O=C(O)c1cccc(COc2ccccc2Cl)c1	FMDV antiviral 1.41µM
CCN1/C(=C/C(C)=C/c2sc3ccccc3[n+]2CC)Sc2ccccc21	TbPYK inhibitor inconclusive, FMDV antiviral 10µM, RE007 growth inh 7.1µM
Cn1c(N)c(C(=O)CCl)c(=O)n(C)c1=O	FMDV antiviral inconclusive, Sm TGR block 25.1µM
Cc1[nH]c2ccc(C(=O)N3CCC(C(N)=O)CC3)cc2c1C	none (no result: Sm TGR block)
CC#CC[C@@H](C)[C@@H](O)/C=C/[C@H]1[C@H]2c3cccc(CCCC(=O)O)c3O[C@H]2C[C@@H]1O	none (no result: FMDV antiviral, RE007 growth inh, Sm TGR block)
CC/C(=N\Nc1ccccc1)c1c(O)[nH]c(=O)[nH]c1=O	none
COc1ccccc1OCC#CCN1CCOCC1	Sm TGR block 11µM
COc1ccccc1N(CC(=O)NCCSCc1ccco1)S(=O)(=O)c1ccccc1	Sm TGR block 50µM
COc1cc(NS(=O)(=O)c2ccc(NC(=S)NC(C)=O)cc2)nc(OC)n1	none (no result: Sm TGR block)
COc1ccc(N2C(=O)CC(Nc3cccc(C(C)=O)c3)C2=O)cc1OC (configuration not stated)	Sm TGR block 56.2µM
CCC1(C)NC(C(=O)O)Cc2c1[nH]c1ccccc21 (configuration not stated)	Sm TGR block 35µM
Cc1ccc2nc(/C(C#N)=C\c3ccc([N+](=O)[O-])o3)[nH]c2c1	FMDV antiviral inconclusive, RE007 growth inh inconclusive
COC1=CC(=O)[C@]2(C=C1OC)OC[C@@H]1Oc3c(ccc4c3C=CC(C)(C)O4)C(=O)[C@@H]12	FMDV antiviral 15.8µM (no result: Sm TGR block)
CC(C)Sc1ncc(Cl)c(C(=O)N(Cc2ccc(N(C)C)cc2)C2CCS(=O)(=O)C2)n1 (configuration not stated)	none (no result: RE007 growth inh)
Cc1ccc(NC(=O)CCS(=O)(=O)c2cccc3nonc23)c(C)c1	none (no result: RE007 growth inh)
CC1CCN(S(=O)(=O)c2ccc3c(c2)N(CC(=O)O)C(=O)CO3)CC1	FMDV antiviral inconclusive (no result: RE007 growth inh)
CCOC(=O)C1=NOC2C(=O)N(c3ccc(Cl)cc3Cl)C(=O)C12 (configuration not stated)	Sm TGR block 3.55µM
Cc1cc(O)c(C(C)C)cc1N=Nc1ccccc1C(=O)O	FMDV antiviral inconclusive
CCCCCC#CCC#CCC#CCC#CCCCC(=O)O	Sm TGR block 20µM (no result: TbPYK inhibitor, RE007 growth inh)
COc1cccc(CNc2ccccn2)c1O	Sm TGR block 28µM
Cc1cccc(CS(=O)(=O)Cc2ccc(C(=O)NC3CCCC3)o2)c1	none
Cc1ccc(NC(=O)CSc2nnc(-c3ccco3)o2)cc1	Sm TGR block 79.4µM
O=C(c1cc2nc(-c3ccc(F)cc3)cc(C(F)(F)F)n2n1)N1CCCCC1c1cccnc1 (configuration not stated)	FMDV antiviral 17.8µM
CCOc1cc(C(=O)N2CCc3c([nH]c4ccccc34)C2c2ccccc2)cc(OCC)c1OCC (configuration not stated)	none (no result: RE007 growth inh)
Cc1ccc(C(=O)C2=C(O)C(=O)N(Cc3ccccc3)C2c2cccnc2)o1 (configuration not stated)	Sm TGR block inconclusive
Cc1cccc(CS(=O)(=O)Cc2ccc(C(=O)NCc3cccs3)o2)c1	Sm TGR block 35µM
CC(C)CN(CCOc1cccc(N2C(=O)C3=C(CCCC3)C2=O)c1)CC(C)C	FMDV antiviral inconclusive
CCCC1NC(C(=O)O)Cc2c1[nH]c1ccccc21 (configuration not stated)	Sm TGR block 45µM
COc1ccc(OC)c(-n2c(-c3ccccc3)n[nH]c2=S)c1	TbPYK inhibitor 11µM
COc1ccc2c(CNCc3cccs3)c(C(=O)O)n(Cc3ccccc3F)c2c1	none (no result: RE007 growth inh)
COc1ccc(C(=O)NCC(=O)Nc2cccc(S(=O)(=O)NCc3ccco3)c2)cc1OC	Sm TGR block 45µM
COc1ccc2ccc(O)c(CN3CC=C(c4ccccc4)CC3)c2c1	Sm TGR block 8.9µM
COc1ccc(NC(=S)NC(=O)c2csnn2)cc1	none
COC(=O)C1(Cc2ccc(O)cc2)OC(=O)C(O)=C1c1ccc(O)cc1 (configuration not stated)	Sm TGR block 16µM
CC(C)Oc1ccc(CNC(=O)c2ccc3c(c2)N(Cc2ccc(F)cc2)CCS3)cc1	none (no result: RE007 growth inh)
COc1ccccc1CNC(=O)CCS(=O)(=O)c1cccc2nonc12	Sm TGR block 45µM
O=C(CCS(=O)(=O)c1ccccc1Cl)NCc1ccc(F)cc1	Sm TGR block 32µM
Cc1cccc(Cn2c(SCc3ccc(C(=O)NCCc4ccccc4)cc3)nc3ccncc32)c1	none (no result: RE007 growth inh)
O=C(CSc1nnc(SCc2ccccc2)s1)N/N=C/C=C/c1ccco1	Sm TGR block 40µM
COC(=O)C1CCCCN1Cc1ccc2c(c1)CN(C(=O)c1csc(-c3cccs3)n1)CCO2 (configuration not stated)	none (no result: TbPYK inhibitor, RE007 growth inh, Sm TGR block)
CCN(CCO)C(=O)c1cnn(-c2ncc3c(n2)-c2ccccc2CCC3)c1C1CC1	none (no result: TbPYK inhibitor, RE007 growth inh, Sm TGR block)
COc1cccc(N2CCN(C(=O)C3CCN(S(=O)(=O)c4cccc5nonc45)CC3)CC2)c1	none (no result: RE007 growth inh)
CCN(CC)c1ccc(S(=O)(=O)N2CCCCC2)cc1NC(=O)C1CCC1	Sm TGR block 50µM
CCOC(=O)N1CCC2(CC1)C(C#N)=C(N)Oc1c2c(C)nn1-c1cccc(Cl)c1	Sm TGR block 1.1µM
O=C1NC(=O)C(=Cc2ccc(-c3ccccc3[N+](=O)[O-])o2)C(=O)N1	TbPYK inhibitor 15.8µM, FMDV antiviral 35.5µM
COc1ccc(NC(=O)c2cccc(Oc3ccccc3)c2)cn1	none
CCn1c(SCC(=O)N/N=C/C=C/c2ccco2)nnc1-c1ccccc1	Sm TGR block 35µM
C#CCOCCOCCOCCNc1nc(N2CCN(C(=O)CCCCCCCCCCNC(=O)[C@H]([C@@H](C)CC)n3cc(CCCCN=C(N)N)nn3)CC2)nc(N2CCN(C(=O)CCCCCCCCCCNC(=O)[C@H]([C@@H](C)CC)n3cc(CCCCN=C(N)N)nn3)CC2)n1	Sm TGR block 40µM (no result: TbPYK inhibitor, FMDV antiviral, RE007 growth inh)

Screens as filed in PubChem.
